Source: PubChem BioAssay AID1508600 (Functional Genomics Laboratory (NCATS/FGL), 2020)
The whole screen tested about 53,000 sequences, of which about 3,700 (7%) were called active. This is one part of a sample in which actives are shown more often than they occur.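 The calls were made as follows: active = gene knockdowns whose robust z-score for IL-1 alpha signal is at least 2 or at most -2, so actives lie on both sides; inactive = the rest.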

Assay: Components of the Cytosolic LPS Sensing Pathway: Gene Identification via Genome-wide siRNA Screen;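 also: robust z of the log signal after scaling to non-targeting control siRNA wells of the plate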
Conditions: RAW264.7 macrophages, IL-1a HTRF, actives lie on both sides, screened at 100 nM (by protocol), cells primed 5 h with Pam3CSK4 first
Outline: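 Cells (RAW264.7, 1×10^4 per well) were transfected with siRNA at 100 nM and cultured 48h at 37 degrees C. Pam3CSK4 was added for 5 hours; LipidA transfection followed for 24 hour. IL-1a was then measured by HTRF.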

z-score, active:
GGCACUUAAGGAAAUUGGGTT against Bloc1s1 -2.02
CCUUGUAGCUCUUUAUAAATT against Strn 2.24
CCAUAUUGAAACCUCAUUUTT against Fam126a -2.33
GGACGUGUAGCUUGGAAUATT against Rnf26 5.33
GCAUGAGUUAGACCAUAAUTT against Phf12 -2.59
GCACCUAGUUAAUGCUGCCTT against C2cd2 -2.15
GGUAACGAUGCUGGAAUUCTT against Sdcbp 4.37
GGUGCUUUGUAAACUGUCUTT against Slc26a11 -2.99
CGGACAAAGGACGAGUGUUTT against Fn3krp 3.02
GGAAGAGGAAAUCACCACATT against Clec11a -2.16
CGACCAUUCCUUUGAGUUATT against Atl1 3.09
GCCCUGAAGCCUAUAAUCATT against Nhlrc1 2.34
GGCGGUGUUUUACUACAAGTT against Capn7 3.99
GGAAAGAAUGAGGAUGUGGTT against Pitx2 -2.07
GCCACAUCGUAGACAAGUATT against Zfp41 -2.71

z-score, inactive:
GCACUACCUGUAUUAAACUTT against Efhd2 -0.652
GGAUGAUUGAGAUAGCGAATT against Polr1e 0.608
GGUAGAGGUUAUAUAGGCATT against Ms4a6d 0.282
GGACACUAUAAGAAAGGAATT against Fnta 0.708
GGGACAAAAACACAUGUACTT against Kif5c 0.773
CCCUAACAUUGAGAUGAUUTT against Peg10 -0.369
GGCAUCACUGAUGAAUGAATT against Pacsin2 -0.585
GGAGAAGUCUUCAUUUGAATT against Tubgcp2 -0.331
GGUACCAUUCGUUCAAACCTT against 3830406C13Rik 0.416
GGAGAAAGCAGAGAUAAAATT against Cdk11b -1.8
GGAGGACGUAACUAAAUCATT against Napepld -0.934
GGCCGUUAUUAAAUUCAUATT against Twsg1 -0.609
CCAGACAUCGUGCUUUACATT against Chrna3 1.42
CCUAGUUGAAAAUUGGGAATT against Fuca2 0.354
CGGCUCGUACACAUGUGAATT against Creld2 0.199
GGCUGCUGUCAUUAUUUGUTT against Terf2 -0.768
GUGAGAAGUUGUGUAGAGCTT against Fmc1 1.84
CGUCUCCAUAGAUCUAGAUTT against Creb3 -0.748
CGCUCUCUCUACAAAGGAUTT against A230052G05Rik 0.984
GCUCUUGACACUAGAGAUUTT against Ap1s3 0.0373
GGAUUUCGAGAAAAUCAACTT against Kctd4 -0.225
GGAAUACAAACUGCUGUACTT against Urgcp 0.138
CCUGCGCUUCUGACUAUCUTT against Dcbld1 0.18
GGUCCUUAAGUCCUUUGACTT against Cdr1os 0.894
CCUGUUUCGUAGAUUGUUUTT against Eftud2 -0.35
GGGUUCUUUUAGGUUGUCATT against Ccdc85a -0.123
GCCUAUCUGUGACUGACCUTT against LOC433501 -0.171
CGGCGAUGGAAAAAAAUUUTT against Tmem178 1.04
GGUUUCAAUAAUCCAGGAATT against Naa16 0.352
GGAAGAGCAUGAGUCGUUUTT against Scarb2 -0.122
GGACUUUUUCACUUUCAAATT against Ugt1a5 -0.198
GGGAUCAGAGAUAUAGCCATT against Vmn1r192 -1.74
GGUCCAGCUCAUGAAACUUTT against Sik1 0.147
GGCCAGAAAAUUAAGGAGCTT against Faap100 1.15
GGACAAGAUUCUAAACUGCTT against Wdr37 1.03
GCUAUCCAGAUUGGUGUUATT against Tatdn1 1.7
CCACUAAUUACAGUAACAUTT against Akr1c20 -1.11
GCCAUUAAUGUACCAGGUUTT against Olfr894 -0.202
CGAAUUGAAUUCUACGAACTT against Pmm2 0.252
GGAAAGAGUCAUGGAAAUATT against Supt16 0.55
CCUGCUCCUUACAUCUCGCTT against Foxred2 1.51
GGGAAAAUAUCAAGUGUAGTT against Tmem60 0.567
GGUUAUAUAAGCAUCAAGGTT against Adamts18 -0.621
CCAGGAACAGCUAUCGGAUTT against Homer2 -0.271
GCUAUCCCUUUAUGUAACATT against Prl7b1 -0.224
GGGCAUUGCCAGGAAUUAUTT against Lrp1b 1.31
GGUGUUUACUUCCUCAGAATT against Slc9b2 -0.373
GGUUUUAAAGGCCAUAUUGTT against Msmo1 -1.72
GUUCGCUGAACACGUCUUCTT against Hpcal1 0.549
GGAUCUUUCUUUUCUCUCUTT against Rab6b 0.32
GGAGUAUUAUGAAGUGUUGTT against Aip 0.108
GGCAAAUAUUCAGUUUGGATT against Scarb2 -0.00406
CCCAUAUGAGCUGAAAGCUTT against Il1b -0.878
GCAUGACUCUCAGGUCAAGTT against Lman2 1.54
